Test results: PubChem BioAssay (EPA / NIEHS)
Results filed as inconclusive are left out. The source made the active and inactive calls. Rule for the calls: active = hit-call score of the fitted dose curve at least 0.9, where 1 is the maximum; inconclusive = response in the unintended direction; inactive = score below 0.9.

These compounds were tested against PGR (gene 5241) (UniProt P06401) (assay: NVS_NR_hPR: NovaScreen (NVS) Nuclear Receptor Binding Assay for human Progestron Receptor (PR) (AID 2283360);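 note: active means loss of bound radioligand signal versus DMSO baseline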).
Chain of PGR (gene 5241) (P06401 whole entry, looked up): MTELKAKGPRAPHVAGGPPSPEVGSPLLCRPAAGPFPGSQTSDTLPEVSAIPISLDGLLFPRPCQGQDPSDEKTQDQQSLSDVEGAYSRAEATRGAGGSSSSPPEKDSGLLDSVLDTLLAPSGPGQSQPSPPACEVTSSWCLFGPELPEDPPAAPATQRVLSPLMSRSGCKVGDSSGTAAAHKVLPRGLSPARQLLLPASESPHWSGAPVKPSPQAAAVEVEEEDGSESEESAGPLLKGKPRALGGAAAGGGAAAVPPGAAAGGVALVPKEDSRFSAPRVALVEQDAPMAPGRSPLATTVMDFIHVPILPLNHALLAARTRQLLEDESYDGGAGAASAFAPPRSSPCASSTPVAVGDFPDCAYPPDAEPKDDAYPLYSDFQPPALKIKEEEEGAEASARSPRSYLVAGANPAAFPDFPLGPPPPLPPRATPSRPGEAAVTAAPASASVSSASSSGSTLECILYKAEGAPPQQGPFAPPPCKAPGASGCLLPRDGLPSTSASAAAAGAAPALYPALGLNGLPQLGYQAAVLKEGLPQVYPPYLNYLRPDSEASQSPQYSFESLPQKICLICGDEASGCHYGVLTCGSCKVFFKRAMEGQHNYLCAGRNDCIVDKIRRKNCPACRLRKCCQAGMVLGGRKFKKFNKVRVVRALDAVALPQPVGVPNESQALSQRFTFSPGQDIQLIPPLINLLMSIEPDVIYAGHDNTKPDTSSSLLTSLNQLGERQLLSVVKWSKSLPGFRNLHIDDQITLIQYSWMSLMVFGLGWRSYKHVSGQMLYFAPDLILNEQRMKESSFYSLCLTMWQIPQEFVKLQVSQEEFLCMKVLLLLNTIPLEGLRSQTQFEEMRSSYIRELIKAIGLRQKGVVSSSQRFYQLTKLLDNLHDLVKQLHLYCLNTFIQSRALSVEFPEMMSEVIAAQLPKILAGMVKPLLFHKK
Protocol: NVS_NR_hPR is a biochemical, single-readout assay that uses extracted gene-proteins from T47D in a cell-free assay. Measurements were taken 18 hours after chemical dosing in a 96-well plate.NVS_NR_hPR is one of one assay component(s) measured or calculated from the NVS_NR_hPR assay. It is designed to make measurements of radioligand binding, a form of binding reporter, as detected with scintillation counting signals by Lysate-based radiodetection technology.Data from the assay component NVS_NR_hPR was analyzed into 1 assay endpoint. This assay endpoint, NVS_NR_hPR, was analyzed in the positive analysis fitting direction relative to DMSO as the negative control and baseline of activity. Using a type of binding reporter, loss-of-signal activity can be used to understand changes in the binding as they relate to the gene PGR. Furthermore, this assay endpoint can be referred to as a primary readout, because the performed assay has only produced 1 assay endpoint. To generalize the intended target to other relatable targets, this assay endpoint is annotated to the nuclear receptor intended target family, where the subfamily is steroidal.
Binding assays used specific radioligands (tritiated, iodinated) with non-radioactive competitive displacement ligands in agonist or antagonist protocols (as indicated) and various reference compounds and inhibitors to titrate specific binding to receptors and transporters. Most enzyme assays (CYPs, kinases, phosphatases, proteases, HDACs) used recombinant protein and specific substrates (fluorescence mostly, some colorimetric and radioactive) and inhibitors, followed by a biochemical separation of substrate and product. All assays for the biochemical HTS were initially run in duplicate at a single concentration (10 uM for CYP450 assays and 25 uM for all others). […] Each assay was run with positive and negative controls, and concurrent controls on every plate. The follow-up (secondary) screen tested active chemical-pairs in concentration series, as well as a few additional assays not tested in the primary screen, some selected negative inactives, and several cases re-run in the concentration series for confirmatory purposes.
In the case of `Cn1cnc2c1c(=O)[nH]c(=O)n2C`, the outcome is reported as “inactive”.
With `COC(=O)CCC(=O)OC` the outcome was “inactive”.
In the case of `CCc1nc(N)nc(N)c1-c1ccc(Cl)cc1`, the outcome is reported as “inactive”.
For `CN(C)CCCN(C)CCCN(C)C`, the outcome was “inactive”.
With `O=Cc1ccccc1C=O` the outcome was “inactive”.
In the case of `CSc1ccc(Oc2ccc(S(N)(=O)=O)cc2CN(C)C)cc1C`, the outcome is reported as “inactive”.
With `CC(=O)[C@@]1(O)CC[C@H]2[C@@H]3CCC4=CC(=O)CC[C@]4(C)[C@H]3CC[C@@]21C` the AC50 was 645 nM (active).
In the case of `OCC(O)CO`, the outcome is reported as “inactive”.
In the case of `O=C(O)c1cccnc1`, the outcome is reported as “inactive”.
In the case of `CO[C@@H]1COCC[C@@H]1N[C@@H]1CC[C@@](C(=O)N2CCc3ncc(C(F)(F)F)cc3C2)(C(C)C)C1`, the outcome is reported as “inactive”.
In the case of `CC(=O)O`, the outcome is reported as “inactive”.
In the case of `CC(C)COC(=O)CCCCC(=O)OCC(C)C`, the outcome is reported as “inactive”.
`CC1=C(C)S(=O)(=O)CCS1(=O)=O` was tested, and the outcome was “inactive”.
